We go through 8 compounds from PubChem BioAssay (NCI).

The structures appear in SMILES notation. Compounds without any hit were thinned out: in the full panel of roughly 83,000, 20% have a hit.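 For each line, cells grew in 96-well plates with the test compound present at a single concentration for 48 hours.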 A number with no mark means an inactive call. The source made the active and inactive calls. The calls were made as follows: active = growth percent below 10; inactive = the rest.

Test systems include K-562 leukemia; MALME-3M melanoma; MDA-MB-231 breast; RXF 393 renal; SF-268 CNS; SF-295 CNS; SF-539 CNS; UACC-257 melanoma; M14 melanoma; HCT-15 colon; HT29 colon; SNB-75 CNS; SNB-19 CNS; U251 CNS; PC-3 prostate; SK-MEL-5 melanoma; UACC-62 melanoma; LOX IMVI melanoma; SK-MEL-28 melanoma; SK-MEL-2 melanoma.
What all share (assay): NCI-60 one-dose screen, 48 h (100 = growth as untreated, 0 = no growth, -100 = all killed)
What all share (conditions): 10 µM unless noted

With `Clc1ccc2c(OCCCN3CCOCC3)c3oc4ccccc4c3nc2c1`, the growth with K-562 leukemia is 19.8%; in the experiment on MALME-3M melanoma it was 12.5%; in the experiment with MDA-MB-231 breast, 32.3%; with RXF 393 renal, 26.7%; with SF-268 CNS, 38.3%; with SF-295 CNS, 26%. For the same compound, the growth with SF-539 CNS was 22.9%; with UACC-257 melanoma, 59.8%; with M14 melanoma, 30.3%; with HCT-15 colon, 20.3%; in the experiment with HT29 colon it was 25.2%; with SNB-75 CNS, 43.5%. Moreover, the growth with SNB-19 CNS is 41.9%; with U251 CNS, 36.2%; in the experiment with PC-3 prostate, 50.7%; with SK-MEL-5 melanoma, 42.7%; in the experiment on UACC-62 melanoma it was 33.6%; in the experiment on LOX IMVI melanoma, 12.9%. The growth is 42.1% in the experiment on SK-MEL-28 melanoma and 78.2% in the experiment on SK-MEL-2 melanoma.

`CN1C(=O)N(c2ccccc2)C2N=C(N/N=C/c3ccccc3)SC21` (stereo not given): the growth with K-562 leukemia is 12%; with MALME-3M melanoma, 47.9%; with MDA-MB-231 breast it was 31.9%; in the experiment on RXF 393 renal, -2.78% (active); with SF-268 CNS it was 55%; in the experiment on SF-295 CNS it was 30.5%. Also, the growth in the experiment with SF-539 CNS was -6.36% (active); in the experiment on UACC-257 melanoma, 64%; in the experiment on M14 melanoma, -18.9% (active); in the experiment with HCT-15 colon, 30.3%; in the experiment on HT29 colon, 3.18% (active); in the experiment with SNB-75 CNS, -13.5% (active). Further, the growth in the experiment on SNB-19 CNS is 53%; with U251 CNS, 15.8%; in the experiment with PC-3 prostate, 33%; in the experiment with SK-MEL-5 melanoma, 5.76% (active); in the experiment with UACC-62 melanoma, 44.4%; in the experiment on LOX IMVI melanoma it was 23.2%. The values for the growth in the experiment with SK-MEL-28 melanoma and in the experiment on SK-MEL-2 melanoma were 61.3% and -3.76% (active), respectively.

Consider `COc1cc(OC)c(C2C(Cl)C(=O)N2Nc2ncnc3ccccc23)cc1OC` (stereo not given), for which the growth with K-562 leukemia was 100%; with MALME-3M melanoma, 93.2%; in the experiment with MDA-MB-231 breast, 87.3%; with RXF 393 renal, 112%; in the experiment with SF-268 CNS it was 99.2%; with SF-295 CNS, 102%. Besides, the growth with SF-539 CNS is 104%; in the experiment with UACC-257 melanoma, 111%; in the experiment with M14 melanoma, 88.6%; in the experiment on HCT-15 colon it was 101%; in the experiment on HT29 colon it was 112%; in the experiment with SNB-75 CNS, 80.5%. Moreover, the growth in the experiment on SNB-19 CNS is 98.9%; with U251 CNS, 91.7%; in the experiment on PC-3 prostate it was 89.6%; in the experiment on SK-MEL-5 melanoma, 99.3%; in the experiment with UACC-62 melanoma, 91.7%; in the experiment on LOX IMVI melanoma, 45.6%. Moreover, the growth with SK-MEL-28 melanoma is 105%; with SK-MEL-2 melanoma, 121%.

In the case of `N#Cc1c(-c2ccc(Cl)cc2)nc(SCc2ccc(F)cc2)nc1N1CCNCC1`, the growth is -34.5% (active) in the experiment on K-562 leukemia; 88.3% with MALME-3M melanoma; 16.2% in the experiment with MDA-MB-231 breast; 58.5% in the experiment with RXF 393 renal; 73.3% with SF-268 CNS; 96.8% in the experiment on SF-295 CNS. Moreover, the growth is 75.9% in the experiment on SF-539 CNS; 86.4% with UACC-257 melanoma; 72.8% in the experiment with M14 melanoma; 1.29% (active) with HCT-15 colon; -51.8% (active) with HT29 colon; 65.3% in the experiment with SNB-75 CNS. For the same compound, the growth with SNB-19 CNS was 76.6%; with U251 CNS, -71.5% (active); with PC-3 prostate it was 53.8%; in the experiment with SK-MEL-5 melanoma, 62.5%; in the experiment with UACC-62 melanoma, 95%; with LOX IMVI melanoma, -59.2% (active). In addition, the results for the growth in the experiment with SK-MEL-28 melanoma and with SK-MEL-2 melanoma were 99.3% and 111%, respectively.

Consider `CCN1C(=S)N(CC)C2C1NN=C1SC(c3ccccc3)=CC(=O)N12` (stereo not given), for which the growth in the experiment with K-562 leukemia was 57.1%; with MALME-3M melanoma, 105%; with MDA-MB-231 breast, 94%; in the experiment with RXF 393 renal, 89%; with SF-268 CNS it was 115%; with SF-295 CNS it was 106%. Moreover, the growth in the experiment on SF-539 CNS was 98%; in the experiment with UACC-257 melanoma it was 103%; with M14 melanoma it was 106%; in the experiment on HCT-15 colon, 78.2%; with HT29 colon it was 106%; in the experiment with SNB-75 CNS it was 129%. Moreover, the growth is 98.5% in the experiment on SNB-19 CNS; 103% in the experiment with U251 CNS; 99.2% in the experiment on PC-3 prostate; 99.7% in the experiment with SK-MEL-5 melanoma; 92.6% with UACC-62 melanoma; 100% in the experiment on LOX IMVI melanoma. For the same compound, the growth in the experiment on SK-MEL-28 melanoma is 99.5%; in the experiment on SK-MEL-2 melanoma it was 98.2%.

As for `O=c1[nH]c2ccc(Cl)cc2cc1CSc1ccccc1Nc1nccc(-c2ccc(Cl)cc2)n1`, the growth is 71.6% with K-562 leukemia; 90.4% in the experiment with MALME-3M melanoma; 94.3% with MDA-MB-231 breast; 84.7% in the experiment with RXF 393 renal; 81.5% in the experiment on SF-268 CNS; 96.3% in the experiment on SF-295 CNS. Moreover, the growth is 89.1% in the experiment with SF-539 CNS; 100% with UACC-257 melanoma; 102% in the experiment with M14 melanoma; 91.5% in the experiment on HCT-15 colon; 109% with HT29 colon; 76.6% with SNB-75 CNS. The growth with SNB-19 CNS was 95%; in the experiment on U251 CNS, 79.7%; with PC-3 prostate, 69%; with SK-MEL-5 melanoma it was 95.1%; with UACC-62 melanoma it was 75.9%; in the experiment with LOX IMVI melanoma, 98.4%. Besides, the growth is 106% in the experiment with SK-MEL-28 melanoma and 129% in the experiment on SK-MEL-2 melanoma.

Turning to `N=C1CC(=O)NN1C(=O)CSc1nc2sc3c(c2c(=O)n1-c1ccc(Cl)cc1)CCCC3`, the growth with K-562 leukemia is 94.6%; in the experiment with MALME-3M melanoma it was 90.5%; in the experiment on MDA-MB-231 breast it was 87.7%; in the experiment with RXF 393 renal, 119%; in the experiment on SF-268 CNS it was 99.7%; in the experiment with SF-295 CNS, 97.6%. The growth in the experiment on SF-539 CNS is 97.3%; with UACC-257 melanoma, 106%; in the experiment with M14 melanoma, 99.3%; in the experiment with HCT-15 colon, 106%; with HT29 colon, 126%; in the experiment on SNB-75 CNS, 73.7%. Further, the growth with SNB-19 CNS is 92.9%; with U251 CNS, 101%; in the experiment on PC-3 prostate, 95.6%; in the experiment on SK-MEL-5 melanoma, 103%; in the experiment on UACC-62 melanoma it was 93.9%; in the experiment with LOX IMVI melanoma, 97.1%. Besides, the growth in the experiment with SK-MEL-28 melanoma was 108%; with SK-MEL-2 melanoma, 128%.

`CN1CCN(Cc2ccc(NC(=O)c3cncc(C#Cc4cnc5ccc(N6CCSCC6)nn45)c3)cc2C(F)(F)F)CC1`: the growth is -16.2% (active) in the experiment with K-562 leukemia; -62.6% (active) in the experiment on MALME-3M melanoma; -38.4% (active) with MDA-MB-231 breast; -87.3% (active) in the experiment on RXF 393 renal; -52.9% (active) in the experiment with SF-268 CNS; -36.2% (active) in the experiment on SF-295 CNS. Further, the growth in the experiment on SF-539 CNS was -94.2% (active); in the experiment on UACC-257 melanoma, 31.1%; in the experiment on M14 melanoma, -81.6% (active); in the experiment with HCT-15 colon it was -38.9% (active); in the experiment with HT29 colon, -50.1% (active); in the experiment with SNB-75 CNS, -67.4% (active). The growth in the experiment on SNB-19 CNS is -12.6% (active); with U251 CNS, -91.6% (active); in the experiment on PC-3 prostate, 1.39% (active); in the experiment on SK-MEL-5 melanoma, 7.81% (active); in the experiment on UACC-62 melanoma, -30.5% (active); in the experiment with LOX IMVI melanoma it was -89.8% (active). Further, the figures for the growth with SK-MEL-28 melanoma and in the experiment with SK-MEL-2 melanoma were -48.1% (active) and -89.1% (active), respectively.
